The whole screen tested about 150,000 compounds, of which about 540 (0.36%) showed an effect of 50% or more. For the sample, strong results were picked, then their nearest neighbours and some compounds at random.
system: Plasmodium falciparum; assay: Primary screen in NF54 nanoGlo assay, in single point, at 2uM, 72h; a lower Z score goes with more inhibition; type: functional, Erythrocyte; settings: timepoint 72 hour

Compound	% Inhibition [%]	Z score
O=C(NCCOc1ccccc1)c1ccc(C(=O)NCCOc2ccccc2)s1	56	-0.3
COc1ccc(-c2c(-c3ccc(Cl)cc3)[nH]c3c2c(=O)[nH]c(=O)n3C)cc1	-5	0.54
Cc1ccc(S(=O)(=O)c2c(NS(=O)(=O)c3ccc(F)cc3)n(CCc3ccccc3)c3nc4ccccc4nc23)cc1	98	-8.73
O=C(NCC1CCOCC1)c1ccc(-c2ccc(C(F)(F)F)cn2)cc1	1	-0.21
CCOc1cc(CNc2cc(C)ccc2C)cc(Br)c1OCC(=O)Nc1ccccc1	-2	0.3
CS(=O)(=O)N1C[C@H]2CC[C@@H](C1)N(C(=O)c1ccc3[nH]nnc3c1)C2	-7	1.17
Cn1n[n+](CCCCC(Cl)(Cl)Cl)c2ccccc21	65	-4.82
COc1ccc(C[C@@]2(CCC(=O)N3CCCCC3)CCC(=O)N2)cc1	4	-0.58
Cc1nc(N(C)C)cc(N2CCN(C(=O)C3CCCC3)CC2)n1	-17	1.88
Cc1noc(CNC(=O)c2ccc3[nH]c(=O)[nH]c3c2)n1	-7	1.3
COc1cc(=O)n2c(c1C(=O)NC1CCN(Cc3ccccc3)CC1)CCCCC2	-8	0.91
COC(=O)[C@H](CS(=O)(=O)Nc1cc(C)n(C)n1)c1ccccc1	3	-0.46
COC(=O)[C@H](CN)Oc1ccc(F)cc1	2	-0.27
Cc1ccc(CNC(=O)[C@]2(C)Cn3nc(C)cc3C(=O)N2c2ccc3c(c2)OCCO3)cc1	-1	0.18
Oc1ccc2cc(CN3CCC[C@H](CN4CCCC4)C3)ccc2c1	97	-3
COc1ccc(-[n+]2c(-c3ccccc3)cn3c2CCC3)cc1	79	-11.37
O=c1[nH]c2ccsc2c(=O)n1CCc1ccccc1	33	-4.74
Cc1ccncc1C(=O)N1CCC(CCn2c(C)cnc2C2CC2)CC1	-3	0.37
COc1cccc(NC(=O)c2cc(C(=O)Nc3cccc(OC)c3)cc(N3C(=O)c4ccccc4C3=O)c2)c1	18	-2.84
CC1(C#N)CCN(Cc2cc(C(C)(C)C)[nH]n2)CC1	4	-0.56
CCC(CC)N(Cc1ccc2c(c1)OCO2)C(=O)Cc1cccnc1	23	-2.95
O=C(Cn1nnc2ccccc21)c1ccccc1	-12	1.78
Cc1cccc(NC(=O)C2C(=O)N[C@]34CCCCC3C2c2ccccc2O4)c1 (stereo partly drawn)	2	-0.27
COc1cc(-c2ccc(C(=O)N3CCC[C@H](O)C3)cc2)nc(OC)n1	2	-0.43
COc1cc(C(=O)Nc2scnc2C)cc(OC)c1OC	45	0.11
COc1ccc(Cl)cc1-c1c(N2CCCC2)cn[nH]c1=O	1	-0.09
Cc1cc(N(C)C(=O)c2nccn3ccnc23)ccc1Br	26	-3.49

Compound	% Inhibition [%]	Z score
Cn1c(-c2ccccc2)cn2cc(-c3ccc(F)cc3)nc12	38	-0.19
Cc1cccc(CN2CCC[C@@](O)(CN3CCN(CC4CC4)CC3)C2=O)c1	-10	1.1
O=S(=O)(c1cccc(Cl)c1)N1CCc2nc(N3CCCCC3)nc(Oc3ccccc3)c2C1	53	-13.31
Cc1ccc2nc(-c3cnoc3C)cn2c1	0	0.04
CCNC(=O)c1cc(NCCc2nccn2Cc2ccccc2)ccn1	-9	0.95
Cc1nn(C)c2nc(OCC(=O)NC(C)(C)C)cc(C(F)(F)F)c12	-8	0.92
COc1ccc(-c2cc(C(=O)N[C@H]3CCN(c4ccc(=O)n(C)n4)C3)c(C)n2C)cc1	67	-11.23
CCc1ncc(NC(=O)c2coc(-c3ccccc3)n2)cn1	-21	2.66
CC(C)(C)OC(=O)N1CC(CNC2(c3ncon3)CCC2)C1	9	-1.69
CC1C(C(F)(F)F)OCCN1C(=O)NC1CCCC1Cc1ccccn1 (stereo not drawn)	-4	0.71
CC(C)(C)c1ncc(-c2cc(F)cc3cccnc23)[nH]1	-16	1.82
O=C(N/C(=N\c1ccc(F)cc1)N1CCN(Cc2cccc(F)c2)CC1)c1ccccc1	2	-0.32
O=C(c1ccccc1)C1C(c2ccccc2)N1C(=O)c1cccc(Cl)c1 (stereo not drawn)	-7	0.84
Cc1cc(C)nc(NC[C@H](O)COc2ccc(F)cc2)n1	5	-0.6
O=C(c1cnnn1-c1cccc(F)c1)N1CCCC12CCC2	-1	0.15
CCCCCc1c(C)nc2[nH]n(-c3ccccc3)c(=O)c2c1O	34	2.26
CNC(=O)[C@H]1CCN(c2ncc(F)c(OC)n2)C1	-10	1.93
Cc1onc(-c2ccccc2Cl)c1C(=O)NCC1(c2ccc(F)cc2)CCOCC1	-13	2.28
CN1C(=O)[C@@H]2CC[C@H]1CN(C1CCN(c3ncc4ccc(F)cc4n3)CC1)C2	3	-0.38
Cc1ccc(-n2cc(NC(=O)c3cc(C)no3)cn2)c(C)c1	-5	0.56
CC1(C(=O)N2CC3CCCCC3C2)CCCC1 (stereo not drawn)	-24	2.4
FC(F)(F)c1ccc(N2CCCN(Cc3nc4ccccc4o3)CC2)nc1	-8	0.8
O=C(O)[C@H]1CCN(C(=O)Cn2c(COc3ccccc3)nc3ccccc32)C1	-10	0.93
Cc1cc(C(=O)N[C@@H]2COC(C)(C)C2)n(C2CCOCC2)n1	3	-0.34
CCN=C(NCc1noc(C)n1)NCc1ccccc1OC(C)(C)C	-6	0.55
Cn1cccc1-c1nc2cc(N)ccc2[nH]1	-3	0.34
COc1cccc2c1Oc1c(c(=O)n(-c3ccccc3)n1CC(=O)Nc1cccc(F)c1)C2	-19	1.9
